# Assay results: PubChem BioAssay (NCATS)
# Inconclusive results are not listed. A number with no mark means an inactive call. The source made the active and inactive calls. The call rests on the fitted dose curve; in most records, active means well fitted cell-killing curve with a large enough effect; inconclusive means small, poorly fitted or top-dose-only effect, or effect the other way; inactive means no such curve, though single readings can be large or run the other way.
# What was measured:
# [1] = Quantitative High-Throughput drug screen in 47 multiple myeloma cell lines against the NCATS MIPE library collection: OCIMY1_PLB cell viability assay (AID 1918979); further: nearly all actives have a fitted effect of over 35% in size;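 on viability: 100% = DMSO-only wells and 0% = cell-free media-only wells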
# Summary of the method: (§1)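 ATP-based luminescence (CellTiter-Glo, 5 min RT incubation) quantified surviving cells following two days' treatment with MIPE 4.0 agents at 37 °C, 5% CO2.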
# [2] = Quantitative High-Throughput drug screen in 47 multiple myeloma cell lines against the NCATS MIPE library collection: MM1S_ATCC cell viability assay (AID 1918980); further: nearly all actives have a fitted effect of over 45% in size
# Summary of the method: as §1
# [3] = Quantitative High-Throughput drug screen in 47 multiple myeloma cell lines against the NCATS MIPE library collection: LP1_DSMZ cell viability assay (AID 1918982); further: nearly all actives have a fitted effect of over 35% in size
# Summary of the method: as §1
# [4] = Quantitative High-Throughput drug screen in 47 multiple myeloma cell lines against the NCATS MIPE library collection: L363_DSMZ cell viability assay (AID 1918984); further: nearly all actives have a fitted effect of over 40% in size
# Summary of the method: as §1
# [5] = Quantitative High-Throughput drug screen in 47 multiple myeloma cell lines against the NCATS MIPE library collection: OCIMY7_PLB cell viability assay (AID 1918987); conditions: OCI-MY7 myeloma viability, CellTiter-Glo ATP, 48 h; viability (% of DMSO): at 45.8 µM (top of the series); further: nearly all actives have a fitted effect of over 65% in size
# Summary of the method: as §1
# [6] = Quantitative High-Throughput drug screen in 47 multiple myeloma cell lines against the NCATS MIPE library collection: OCIMY5_PLB cell viability assay (AID 1918988); further: nearly all actives have a fitted effect of over 65% in size
# Summary of the method: as §1
# [7] = Quantitative High-Throughput drug screen in 47 multiple myeloma cell lines against the NCATS MIPE library collection: OPM1_PLB cell viability assay (AID 1918989); further: nearly all actives have a fitted effect of over 40% in size
# Summary of the method: as §1
# [8] = Quantitative High-Throughput drug screen in 47 multiple myeloma cell lines against the NCATS MIPE library collection: XG6_PLB cell viability assay (AID 1919865); further: nearly all actives have a fitted effect of over 40% in size
# Summary of the method: as §1
# [9] = Quantitative High-Throughput drug screen in 47 multiple myeloma cell lines against the NCATS MIPE library collection: XG1_PLB cell viability assay (AID 1919866); further: nearly all actives have a fitted effect of over 35% in size
# Summary of the method: as §1
# [10] = Quantitative High-Throughput drug screen in 47 multiple myeloma cell lines against the NCATS MIPE library collection: VP6_DJ cell viability assay (AID 1919867); further: nearly all actives have a fitted effect of over 40% in size
# Summary of the method: as §1
# [11] = Quantitative High-Throughput drug screen in 47 multiple myeloma cell lines against the NCATS MIPE library collection: UTMC2_PLB cell viability assay (AID 1919868); conditions: CellTiter-Glo ATP luminescence, 48 h; viability (% of DMSO control): at 45.8 µM (top of the series); further: nearly all actives have a fitted effect of over 55% in size;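 on viability (% of DMSO control): 100% = DMSO-only wells and 0% = media-only wells without cells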
# Summary of the method: as §1
# [12] = Quantitative High-Throughput drug screen in 47 multiple myeloma cell lines against the NCATS MIPE library collection: PE2_PLB cell viability assay (AID 1919869); further: nearly all actives have a fitted effect of over 35% in size
# Summary of the method: as §1
# [13] = Quantitative High-Throughput drug screen in 47 multiple myeloma cell lines against the NCATS MIPE library collection: PCM6_Riken cell viability assay (AID 1919870); further: nearly all actives have a fitted effect of over 30% in size
# Summary of the method: as §1
# [14] = Quantitative High-Throughput drug screen in 47 multiple myeloma cell lines against the NCATS MIPE library collection: KMS28PE_JCRB cell viability assay (AID 1918983); further: nearly all actives have a fitted effect of over 35% in size
# Summary of the method: as §1
# [15] = Quantitative High-Throughput drug screen in 47 multiple myeloma cell lines against the NCATS MIPE library collection: SKMM1_PLB cell viability assay (AID 1919863); conditions: SKMM1 myeloma viability, CellTiter-Glo ATP, 48 h; viability: hits give low values; further: nearly all actives have a fitted effect of over 35% in size
# Summary of the method: as §1
# [16] = Quantitative High-Throughput drug screen in 47 multiple myeloma cell lines against the NCATS MIPE library collection: MM1R_ATCC cell viability assay (AID 1918981); further: nearly all actives have a fitted effect of over 35% in size
# Summary of the method: as §1
# [17] = Quantitative High-Throughput drug screen in 47 multiple myeloma cell lines against the NCATS MIPE library collection: KMS34_JCRB cell viability assay (AID 1918985); further: nearly all actives have a fitted effect of over 40% in size
# Summary of the method: as §1
# [18] = Quantitative High-Throughput drug screen in 47 multiple myeloma cell lines against the NCATS MIPE library collection: U266_ATCC cell viability assay (AID 1919864); further: nearly all actives have a fitted effect of over 35% in size;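 on viability (% of DMSO control): 0% = media-only wells without cells and 100% = DMSO-only wells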
# Summary of the method: as §1
# Potency means the concentration at half of the fitted maximal effect.
structure (smiles),measurement,setting,value
COc1cc2ncnc(-n3nc(-c4ccccn4)nc3N)c2cc1OC,Potency,[1],inactive
same,Potency,[2],20.9 µM (active)
same,Potency,[3],inactive
same,Potency,[4],0.662 µM (active)
same,Potency,[5],1.66 µM (active)
same,Potency,[6],5.26 µM (active)
same,Potency,[7],11.8 µM (active)
same,Potency,[8],1.05 µM (active)
same,Potency,[9],5.9 µM (active)
same,Potency,[10],6.62 µM (active)
same,Potency,[11],3.32 µM (active)
same,Potency,[12],3.72 µM (active)
same,Potency,[13],4.69 µM (active)
Cn1cc(C=C2C(=O)Nc3cccnc32)c2ccccc21,Potency,[1],inactive
same,Potency,[3],inactive
same,Potency,[14],inactive
same,Potency,[7],18.7 µM (active)
same,viability,[15],130%
same,Potency,[9],inactive
same,Potency,[10],10.5 µM (active)
NC(=O)c1cccc2[nH]c(-c3ccc([C@H]4CCCN4)cc3F)nc12,Potency,[1],inactive
same,Potency,[3],inactive
same,Potency,[14],inactive
same,Potency,[4],14.8 µM (active)
same,Potency,[6],20.9 µM (active)
same,Potency,[10],14.8 µM (active)
same,Potency,[11],inactive
same,Potency,[12],16.6 µM (active)
O=c1cc(-c2ccccc2)oc2cc(O)cc(O)c12,Potency,[1],inactive
same,Potency,[16],inactive
same,Potency,[4],16.6 µM (active)
same,Potency,[17],inactive
same,Potency,[7],inactive
same,viability,[15],139%
same,Potency,[18],inactive
same,Potency,[13],20.9 µM (active)
COCCCCC(=NOCCN)c1ccc(C(F)(F)F)cc1,Potency,[1],inactive
same,Potency,[2],16.6 µM (active)
same,Potency,[4],inactive
same,Potency,[17],3.72 µM (active)
same,Potency,[6],23.5 µM (active)
same,Potency,[7],23.5 µM (active)
same,Potency,[18],16.6 µM (active)
same,Potency,[12],18.7 µM (active)
CCS(=O)(=O)N1CC(CC#N)(n2cc(-c3ncnc4[nH]ccc34)cn2)C1,Potency,[1],inactive
same,Potency,[2],20.9 µM (active)
same,Potency,[4],inactive
same,Potency,[17],6.62 µM (active)
same,Potency,[5],8.33 µM (active)
same,Potency,[6],7.43 µM (active)
same,Potency,[7],20.9 µM (active)
same,Potency,[18],23.5 µM (active)
same,Potency,[8],2.09 µM (active)
same,Potency,[9],0.332 µM (active)
same,Potency,[13],5.9 µM (active)
COc1ccc2c(Oc3ccc(NC(=O)c4c(C)n(CC(C)(C)O)n(-c5ccccc5)c4=O)nc3)ccnc2c1,Potency,[1],inactive
same,Potency,[16],inactive
same,Potency,[3],inactive
same,Potency,[17],inactive
same,Potency,[6],26.4 µM (active)
same,Potency,[7],inactive
same,Potency,[18],inactive
CC(C)(Cc1ccc2ccccc2c1)NC[C@@H](O)COc1cccc(Cl)c1C#N,Potency,[1],inactive
same,Potency,[2],16.6 µM (active)
same,Potency,[3],inactive
same,Potency,[14],inactive
same,Potency,[17],inactive
same,viability,[15],126%
same,Potency,[18],inactive
same,Potency,[8],inactive
same,Potency,[9],inactive
same,Potency,[11],inactive
same,Potency,[12],inactive
same,Potency,[13],inactive
CCCCCCCCCCCC1=C(O)C(=O)C=C(O)C1=O,Potency,[1],inactive
same,Potency,[5],10.5 µM (active)
same,Potency,[6],29.6 µM (active)
same,Potency,[8],0.372 µM (active)
same,Potency,[10],2.64 µM (active)
O=C(CCc1ccc(O)cc1)c1c(O)cc(O)cc1O[C@@H]1O[C@H](CO)[C@H](O)[C@H](O)[C@H]1O,Potency,[1],inactive
same,Potency,[16],inactive
same,Potency,[3],inactive
same,Potency,[6],inactive
same,Potency,[18],inactive
same,Potency,[12],inactive
N#CC1(c2ccc(NC(=O)c3cccnc3NCc3ccncc3)cc2)CCCC1,Potency,[1],inactive
same,Potency,[2],inactive
same,Potency,[3],16.6 µM (active)
same,Potency,[17],inactive
same,Potency,[7],16.6 µM (active)
same,Potency,[18],inactive
same,Potency,[8],18.7 µM (active)
same,Potency,[9],20.9 µM (active)
same,Potency,[10],14.8 µM (active)
same,Potency,[12],18.7 µM (active)
O=C(O)c1ccc(-c2c[nH]c3ncc(-c4ccccc4)cc23)cc1C1CCCC1,Potency,[1],inactive
same,Potency,[3],inactive
same,Potency,[17],14.8 µM (active)
same,Potency,[5],8.33 µM (active)
same,viability,[15],132%
same,Potency,[18],inactive
CC1(C)S[C@H]2[C@H](NC(=O)[C@@H](N)c3ccc(O)cc3)C(=O)N2[C@@H]1C(=O)O,Potency,[1],inactive
same,Potency,[14],18.7 µM (active)
same,Potency,[4],2.64 µM (active)
same,Potency,[5],3.72 µM (active)
same,Potency,[18],11.8 µM (active)
same,Potency,[8],2.64 µM (active)
same,Potency,[9],1.32 µM (active)
same,Potency,[12],inactive
same,Potency,[13],1.87 µM (active)
O=C(NCc1ccccc1)c1csc(Nc2ccncn2)n1,Potency,[1],20.9 µM (active)
same,Potency,[2],16.6 µM (active)
same,Potency,[3],18.7 µM (active)
same,Potency,[14],16.6 µM (active)
same,Potency,[17],23.5 µM (active)
same,Potency,[5],8.33 µM (active)
same,Potency,[7],13.2 µM (active)
same,Potency,[18],18.7 µM (active)
same,Potency,[8],18.7 µM (active)
same,Potency,[9],16.6 µM (active)
same,Potency,[10],16.6 µM (active)
same,Potency,[11],16.6 µM (active)
same,Potency,[12],13.2 µM (active)
same,Potency,[13],8.33 µM (active)
CC(=O)Nc1ccc([C@H](C)C(=O)Nc2ncc(C(C)C)s2)cc1,Potency,[1],5.9 µM (active)
same,Potency,[16],743 nM (active)
same,Potency,[3],2.35 µM (active)
same,Potency,[17],3.72 µM (active)
same,Potency,[6],0.743 µM (active)
same,Potency,[7],5.26 µM (active)
same,Potency,[15],8.33 µM (active)
same,Potency,[18],4.69 µM (active)
same,Potency,[8],0.0935 µM (active)
same,Potency,[9],0.418 µM (active)
same,Potency,[10],1.66 µM (active)
same,Potency,[11],3.72 µM (active)
same,Potency,[12],2.35 µM (active)
same,Potency,[13],1.48 µM (active)
C[C@H](NC(=O)c1sccc1OCc1ccc(Cl)cc1)c1ccccc1,Potency,[1],16.6 µM (active)
same,Potency,[3],16.6 µM (active)
same,Potency,[14],16.6 µM (active)
same,Potency,[6],16.6 µM (active)
same,Potency,[15],18.7 µM (active)
same,Potency,[12],18.7 µM (active)
